The supplement of paper PMC12350171
Counter-ions that a name gives are not always drawn. Unmarked numbers belong to inactive results.

Experiments:
Conditions in all cases: 20 µM
[1] = system: Salmonella enterica typhimurium; test: growth AUC normalised to DMSO control (fraction of control); higher = less growth inhibition, active = hit call of the paper
Method in brief: (§1)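 For the AUC endpoint, growth curves were integrated by the trapezoidal rule up to the exponential-to-stationary transition and normalised to DMSO controls on the same plate. The curves came from OD578 readings taken hourly for 24 h, in three biological replicates. Pathogens had been passaged anaerobically twice and inoculated at an OD578 of 0.01 into pre-reduced mGAM plates carrying 20 μM compound and 1% DMSO, sealed with breathable membranes. Medium for Haemophilus parainfluenzae also contained hemin and NAD.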

Shigella flexneri = test: as above
Method in brief: as §1

Vibrio cholerae = test: as above
Method in brief: as §1

[2] = system: Yersinia pseudotuberculosis; test: as above
Method in brief: as §1

P. vulgatus RND KO = test: growth AUC normalised to DMSO control (median) (fraction of control); higher = less growth inhibition, active = hit call of the paper
Method in brief: (§2)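 In 96-well plates of mGAM seeded at OD578 0.01, strains that had been passaged twice overnight without oxygen were exposed to approved-drug library compounds at 20 μM with 1% DMSO. Hourly OD578 readings were taken for 24 h in an anaerobic incubator. The trapezoidal-rule area under the curve, with curves truncated at entry into stationary phase, was expressed relative to same-plate vehicle wells as the median of three biological replicates.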

P. vulgatus WT = test: as above
Method in brief: as §2

[3] = system: S. enterica typhimurium WT; test: as above
Method in brief: as §2

[4] = system: S. enterica typhimurium tolC KO; test: as above
Method in brief: as §2
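Throughout, for growth AUC normalised to DMSO control (median): active when median AUC fell below 0.1.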

Row | SMILES | growth AUC normalised to DMSO control [1] | growth AUC normalised to DMSO control (Shigella flexneri) | growth AUC normalised to DMSO control (Vibrio cholerae) | growth AUC normalised to DMSO control [2] | growth AUC normalised to DMSO control (P. vulgatus RND KO) | growth AUC normalised to DMSO control (P. vulgatus WT) | growth AUC normalised to DMSO control [3] | growth AUC normalised to DMSO control [4]
1 | CC1=C(C(=O)O)N2C(=O)[C@@H](NC(=O)[C@H](N)c3ccc(O)cc3)[C@H]2SC1 [Cefadroxil] | 0.979 | 0.937 | 0.967 | 0.997 | 1.01 | 1 | 0.996 | 0.982
2 | CN1CCN(c2c(F)cc3c(=O)c(C(=O)O)cn(CCF)c3c2F)CC1 [Fleroxacin] |  | 0.0225 (active) | 0.0321 (active) | 0.0196 (active) | 0.727 | 0.585 | 0.00801 (active) | 0.00549 (active)
3 | CCOc1ccc2ccccc2c1C(=O)N[C@@H]1C(=O)N2[C@@H]1SC(C)(C)[C@@H]2C(=O)O [Nafcillin sodium salt monohydrate] | 0.981 | 0.973 | 0.96 | 0.967 |  |  | 1 | 
4 | Cc1ccc(/C(=C\CN2CCCC2)c2ccccn2)cc1 [Triprolidine hydrochloride] |  | 0.97 | 0.967 | 0.992 | 1 | 0.99 | 1 | 0.978
5 | N[C@@H](Cc1ccc(O)c(O)c1)C(=O)O [Levodopa] |  | 1 | 0.991 | 0.99 | 1.01 | 0.996 | 0.973 | 0.996
6 | N[C@@H](C(=O)N[C@@H]1C(=O)N2C(C(=O)O)=C(Cl)CS[C@H]12)c1ccccc1 [Cefaclor hydrate] | 0.492 (active) | 0.153 (active) | 1.03 | 0.209 (active) | 1.04 | 1.05 | 1.07 | 1.01
7 | CC1(C)S[C@@H]2[C@H](NC(=O)[C@H](N)c3ccccc3)C(=O)N2[C@H]1C(=O)O [Ampicillin trihydrate] | 0.00858 (active) | 0.0549 (active) | 0.254 (active) | 0.0564 (active) |  | 0.0887 (active) | 0.0624 (active) | 0.0201 (active)
8 | CCOC(=O)OC(C)OC(=O)[C@@H]1N2C(=O)[C@@H](NC(=O)[C@H](N)c3ccccc3)[C@H]2SC1(C)C (stereo partly specified) [Bacampicillin hydrochloride] | 0.00881 (active) | 0.0323 (active) | 1 | 0.277 (active) |  |  | 0.154 | 0.0179 (active)
9 | CN(Cc1cnc2nc(N)nc(N)c2n1)c1ccc(C(=O)N[C@@H](CCC(=O)O)C(=O)O)cc1 [Amethopterin] | 0.983 | 0.948 | 0.912 | 0.982 |  | 0.916 | 0.997 | 0.7
10 | CO[C@@]12[C@H](COC(N)=O)C3=C(C(=O)C(C)=C(N)C3=O)N1C[C@@H]1N[C@@H]12 [Mitomycin C] |  |  |  |  | 0.0125 (active) | 0.013 (active) | 0.196 | 0.00599 (active)
11 | Cn1c(=O)c2[nH]cnc2n(C)c1=O [Aminophylline] |  | 1.03 | 1.03 | 0.979 | 1.03 | 1.05 | 0.993 | 1.01
12 | Nc1cccc2c1C(=O)N(C1CCC(=O)NC1=O)C2=O (stereo unspecified) [Pomalidomide] |  |  |  |  | 1.06 | 1.09 | 1.02 | 0.983
13 | O=c1[nH]cnc2c1ncn2[C@H]1CC[C@@H](CO)O1 [Didanosine] |  | 1.01 | 1.04 | 0.73 (active) | 1 | 0.973 | 0.992 | 0.949
14 | CN1C(C(=O)Nc2ccccn2)=C(O)c2sccc2S1(=O)=O [Tenoxicam] |  | 0.94 | 0.791 (active) | 0.993 | 0.97 | 0.969 | 1 | 0.956
15 | CCN(CC)C(=O)C1(c2ccccc2)CC1CN (stereo unspecified) [Milnacipran hydrochloride] |  |  |  |  | 1.02 | 1.01 | 0.999 | 1
16 | CCOc1nc2cccc(C(=O)OCc3oc(=O)oc3C)c2n1Cc1ccc(-c2ccccc2-c2noc(=O)[nH]2)cc1 [Azilsartan medoxomil] |  |  |  |  | 0.988 | 0.962 | 1 | 0.998
17 | CCCCC(=O)N(Cc1ccc(-c2ccccc2-c2nnn[nH]2)cc1)[C@H](C(=O)O)C(C)C [Valsartan] |  |  |  |  | 1.04 | 1.02 | 1.02 | 1.02
18 | CCC(NC(C)C)C(O)c1ccc(O)c2[nH]c(=O)ccc12 (stereo unspecified) [Procaterol hydrochloride] |  |  |  |  | 1.08 | 1.09 | 1 | 0.987
19 | C[C@H]1[C@H](NC(=O)/C(=N\OC(C)(C)C(=O)O)c2csc(N)n2)C(=O)N1S(=O)(=O)O [Aztreonam] |  | 0.0599 (active) | 0.773 (active) | 0.135 (active) |  | 0.134 |  | 
20 | Cc1ncc([N+](=O)[O-])n1CCO [Metronidazole] |  |  |  | 1 | 0.0156 (active) | 0.0126 (active) | 1.04 | 0.991
21 | Cn1c(=O)c2c(ncn2C)n(C)c1=O [Caffeine] |  | 1.04 | 1.03 | 1.01 | 1.02 | 1.02 | 0.993 | 0.999
22 | O=C(C1CCCCC1)N1CC(=O)N2CCc3ccccc3C2C1 (stereo unspecified) [Praziquantel] |  |  |  | 0.996 | 0.997 | 1.03 | 1.01 | 0.997
23 | CN(C)c1cc(NC(=O)CNC(C)(C)C)c(O)c2c1C[C@H]1C[C@H]3[C@H](N(C)C)C(=O)C(C(N)=O)=C(O)[C@@]3(O)C(=O)C1=C2O [Tigecycline] |  |  |  |  | 0.987 | 0.997 | 0.995 | 0.997
24 | Cc1cc(/C=C/c2ccc3cc(N(C)C)ccc3[n+]2C)c(C)n1-c1ccccc1 [Pyrvinium pamoate] |  |  | 0.865 |  | 1.01 | 1.08 | 1.02 | 0.61
25 | CCC1(c2ccccc2)C(=O)NCNC1=O [Primidone] |  | 0.971 | 0.976 | 0.951 | 1 | 1 | 1 | 0.997
26 | C=C(CC)C(=O)c1ccc(OCC(=O)O)c(Cl)c1Cl [Ethacrynic acid] |  | 0.998 | 1.02 |  | 0.994 | 1.01 | 1 | 1.02
27 | COc1cc([C@@H]2c3cc4c(cc3[C@@H](O[C@@H]3O[C@@H]5CO[C@@H](C)O[C@H]5[C@H](O)[C@H]3O)[C@H]3COC(=O)[C@H]23)OCO4)cc(OC)c1O [Etoposide] |  | 1.03 | 1.02 | 0.99 |  | 1.09 | 1 | 0.0378 (active)
